# In the supplement of paper PMC6555819:
# Columns and labels:
# Experiment in all cases: PBM binding z-score (relative to random genomic background probes); higher = stronger binding; sequences stand for … in GC…GCGATTGACAGCGTAGAATGAAGG
# [1] = tested on: RARb homodimer (NR concentration 270 nM)
# In short: (§1)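 On custom Agilent 4×180K arrays, double-stranded probes with 34-nt variable regions carried direct-repeat seeds, single-nucleotide variants, half-site ablations or random human genomic background. Ligand-free nuclear receptor dimers were applied for 1 h, and binding was read with antibodies against each partner (one per run). Binding z-scores come from regression-normalized fluorescence, with the random background probes as reference.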
# [2] = tested on: RARg:RXRa (NR concentration 270 nM, RXRa partner concentration 90 nM)
# In short: as §1
# [3] = tested on: RARg homodimer (NR concentration 270 nM)
# In short: as §1
# [4] = tested on: RXRa DBDmut IVT, anti-RXR (DBD mutation: RXRa K156A/R161A, NR concentration 90 nM)
# In short: as §1
# [5] = tested on: RXRa homodimer (NR concentration 180 nM)
# In short: as §1
# [6] = tested on: THRa:RXRa (NR concentration 90 nM, RXRa partner concentration 90 nM)
# In short: as §1
# [7] = tested on: THRa homodimer (NR concentration 90 nM)
# In short: as §1
# [8] = tested on: VDR homodimer (NR concentration 270 nM)
# In short: as §1
Sequence,PBM binding z-score [1],PBM binding z-score [2],PBM binding z-score [3],PBM binding z-score [4],PBM binding z-score [5],PBM binding z-score [6],PBM binding z-score [7],PBM binding z-score [8]
ATCTCTAGGCAAGACTCAGTTCAGTGAAGAACGC,0.298,-0.279,0.0763,0.109,-0.365,0.205,0.122,1.01
GATACAGGGCCAGCTAGAGGCCAGAGTATGGAAA,0.561,0.806,0.594,-1.03,-0.349,-0.394,-0.861,-0.246
CCTAGCAGGCCAATCTGGGTCACTCGAGGCTTGA,2.3,1.11,1.12,-0.0882,0.738,3.7,0.253,0.136
ATTCAAAGTTCATCTAGGTAACGTAAGATATGCT,3.89,5.29,5.82,4.6,4.46,3.13,0.475,4.9
CCCACTGGGGCAGAAAGGTTACCATACCATCCGG,2.2,1.52,1.63,-1.65,1.6,1.01,-0.221,-0.41
AGAACGAGGGCACGCTGAGTTGATCGCAGAGTAG,1.14,2.19,2.41,1.74,1.27,1.85,-0.239,1.73
CCTTACGGGTCACGAGGGTATAGCACGACGAGCG,3.35,5.85,5.72,0.613,6.79,3.56,0.0461,1.29
ATCTCTAGGTAACGTTCAGTGAAAGATCGATAGA,0.194,0.535,0.638,0.201,0.277,0.969,0.455,-0.197
AGACAAAGTTCATCTAGGTAACGTAAGATATGCT,4.12,5.68,5.87,5.05,4.64,3.07,0.133,5.21
TCTTCTAGATCAAAGGTTAAGAAAGCCGAAGCCT,1.54,1.99,1.03,0.838,2.95,1.51,-0.597,0.119
ATACCAAGGTGATAGTGAGGTCGTTGATACTAAC,1.84,2.12,0.961,0.897,1.84,3.3,2.49,3.15
CAAACTCGGTCACCGGAAGGTCAAAGTCCGCATG,5.22,6.88,6.29,1.12,4.82,3.44,1.59,2.65
CTCGAAAGGTCGGCTGAGGTGAGTATACGGATAA,2.61,3.82,3.8,0.843,3.44,5.13,1.12,0.549
TTACCAAGATGAAAGGTCGTTGATGCACGCCTTG,1.55,1.58,0.973,0.753,2.49,1.27,-0.262,1.53
GTACCAAGGTGAATAGATCGTTGATGAGTAGGCG,0.231,0.664,0.719,-0.335,0.634,1.03,0.372,-0.106
CGAACTAGGTCAAAACAGGACAGTGAAGGATGAT,2.27,3.48,3.77,1.49,2.25,4.13,0.485,0.573
AATACAGCGTCACTAGGCCAGAGTAGGTACGAAT,-0.144,-0.145,0.173,-0.271,-0.094,-0.216,-0.342,-0.308
TTACCAAGGTGAAGTTCGTTGATCCCTCTGTAGA,1.18,0.78,0.824,1.02,0.97,1.8,0.676,1.66
TCTGCTAGGTCAACGATGGTCAGCTCATCTGCTA,3.24,3.91,4.62,1.05,2.41,3.15,0.671,-0.436

Sequence,PBM binding z-score [1],PBM binding z-score [2],PBM binding z-score [3],PBM binding z-score [4],PBM binding z-score [5],PBM binding z-score [6],PBM binding z-score [7],PBM binding z-score [8]
CGAACTAGGCCATCCAGGACAGTGAATACATTGA,0.41,0.517,0.851,0.537,0.302,1.57,0.93,0.275
GCGACTGGGGCATCAACAGGTTACCATAACTTAA,1.25,0.983,0.509,0.306,0.415,0.721,-0.0396,-0.142
CCTATTAGTAGACCATAAGGGCAACCGAAGCTCG,1.65,0.962,0.835,0.475,0.769,1.57,1.11,0.68
GCGACTGGGGCATCAGCAGGTTACCCTAACTTAA,0.901,0.748,0.106,-0.65,0.381,1.29,0.628,-0.558
TCATATAGGTAAAAGGTTAAAGTCGGTGTGGTAA,2.41,3.05,1.54,2.12,4.88,2.27,0.509,0.746
GCTAGCAGGCTATTTGGGTCACTCAATGACGGGC,1.63,0.682,0.795,-0.21,0.76,1.81,0.905,-0.158
TTACCAAGGTGAGCTGAGGTCGTTGAGCCAACTC,1.75,1.39,0.933,-0.158,1.48,4.77,2.04,1.96
GCTAACGGGTCAAAGGTTATAGCATGAATAGAAT,3.09,6.57,4.55,1.87,8.85,3.65,-0.286,1.33
ATTAGTTGGTCAGCTGAGGTCACACACAATTCGG,4.56,4.39,4.28,1.58,4.35,5.05,5.22,4.18
CCAGACAAGTGAGAAGGTAACTCAGCCTCGATTA,0.174,0.0341,0.205,0.366,0.108,0.152,0.461,0.281
CGAACGAAGGCATGAGTTGATAGCAAATGCCGAT,-0.914,-0.373,-0.278,-0.249,-0.113,-0.643,-0.827,-0.193
TCTAGTTGGTCAAAGGTGACACACTCGAAATGCG,2.21,2.9,1.95,1.03,3.06,1.7,0.635,0.44
CCGAGTAAGTTATGGGGCATTCAGGCAACGGTGA,0.181,-0.241,-0.0978,0.0937,-0.299,0.0579,-0.117,-0.0157
CCGACTGGGGCAAGGTTACTATAACGCACAGCCA,1.04,0.944,1.12,-0.108,0.985,0.939,0.2,0.00113
CGTCCAAGGTCATGGTCAGTGAAAGAGACTCGAA,4.01,6.19,6.11,3.84,5.98,3.92,2.89,2.52
ACTGACGGGTCAACGAGGTTATAGCACGCGTATA,3.27,4.88,4.97,1.69,5.11,3.63,0.781,3.7
ATCTCTGGGTAACCAAGTTCAGTGAATGCCGAAC,1.28,0.665,0.596,0.665,0.412,1.46,0.335,2.64
GCGACTGGGGCAAAGCGGGTTACCATAAGGTTGG,0.945,0.446,0.469,-0.587,0.545,2.47,0.0771,-0.483
CGTCCAAGGTCAGCAGTTCAGTGAAAGCGACGTG,4.62,5.66,6.02,2.93,4.16,3.78,2.45,2.41

Sequence,PBM binding z-score [1],PBM binding z-score [2],PBM binding z-score [3],PBM binding z-score [4],PBM binding z-score [5],PBM binding z-score [6],PBM binding z-score [7],PBM binding z-score [8]
AATACAGGGTCTCTAGGCCAGAGTAGGTACGAAT,0.256,0.0798,0.292,-0.254,-0.15,0.0248,-0.0749,0.143
TCGCCTAGGTCATTGGGCCAGTATAGTACGCATC,2.87,3.95,3.88,2.13,2.69,2.68,0.959,1.57
TCTGCTAGGTCAGTTGGTTAGCTAACGAGCTGCC,2.11,2.15,2.76,0.517,0.728,1.15,-0.142,-0.573
TCGAGTAGCTTAGGGGCATTCAGAATGGCGTCGA,0.0653,-0.284,-0.446,0.27,0.216,0.657,-0.487,0.282
CAAACTCGGTCACGAAAGGTCAAAGTCGAATGAC,5.24,7.03,7.47,1.9,7.26,4.47,1.09,3.28
CCTGCTAGGTCATGGACAGCTAATCTACAGTATG,2.73,4,4.68,1.85,3.17,2.9,0.931,0.0193
CCGACTGGGGCAAAGGTTAACATACTCAGTACGA,2.4,4.1,2.03,0.365,3.89,2.19,-0.145,0.335
CCTAGCAGGCCAATCTGGCTCACTCAAGGCTTGA,-0.747,-0.58,-0.5,-0.298,-0.743,-0.627,-0.709,-1.02
CGTCCTAGGTCAAGGTCAGTGAAAGAGACTCGAA,4.34,5.41,6.43,2.02,4.55,3.82,2.95,1.93
ACTATTACTTGACTTAGGGCAACCGATACGACGC,1.06,0.943,1.1,0.983,0.745,0.888,1.1,0.484
TCTATGAGTTGAAGGGCAACCGACGAGTCCGTTT,1.12,0.637,0.461,1.55,0.971,0.511,-0.405,1.57
GAAACAGGGTCAAGGCCAGAGTACGCGTATTGAT,4.02,5.52,5.06,2.9,6.17,3.85,1.44,2.56
ATCTCTAGGTAAAAGATCAGTGAATCCCGAGGAT,-0.353,0.381,0.48,-0.342,0.281,0.298,0.125,-0.0729
TCATATAGGTAAAAAGTGAAAGTCGGTGTGGTAA,0.0434,0.226,-0.0939,2.01,0.563,-0.0757,-0.132,0.435
TAGCCTAGCTCATGCGGGCCAGTATAGTGTCGGC,-1.08,-0.81,-0.912,-1.45,-0.694,-1.65,-1.25,-0.887
CGAACTAGGTCAAGGACATTGAATCTCCGCACGC,3.12,3.91,4.46,1.62,2.91,3.16,2.43,1.13
TCTTGTAGATCAACGGGAGGTTAAGAAAGATCGA,0.654,1.49,0.307,0.748,1.06,1.11,-0.165,-0.124
GTACCAAGGTGAATAGGTCGTTGACGAGTAGGCG,1.93,2.91,1.53,-0.0525,2.19,1.92,0.438,0.14
